Shown are actives, neighbours in structure and some others; about 2.4% of the full set was active somewhere.
Arbovirus anti – arbovirus infection inhibition; arbovirus infection cell-based antiviral screen; inhibition, % at 10 µM; hit rate 0.37% among 200,000; in the data active means inhibition above about 30%
MEKK2mut PB1 HTS – signal of MEK5 binding to mutant human MEKK2 PB1 domain; bead flow cytometry, Alexa488-MEK5 binding to MEKK2 mutant; percent response, % at 10 µM; hit rate 0.35% among 290,000; in the data active means percent response above about 24%, passing the limit was not always enough
Pf gamet viab – kills late stage P. falciparum gametocytes; P. falciparum stage V gametocytes, ATP luminescence, 24 h; inhibition, % at 10.9 µM; hit rate 0.065% among 150,000; AID 743093;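 active means inhibition above the mean plus 3 SD of compounds within the control limits, set per campaign, cut at about 38% in these data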
MEKK3 PB1 HTS – modulators (inhibitors or enhancers) of MEK5 binding to human MEKK3 PB1 domain; Q99759; bead-based flow cytometry, Alexa488-MEK5 binding to MEKK3; actives lie on both sides; 0 = blocked by unlabeled MEK5, 100 = vehicle; binding response (% of control), % at 10 µM; hit rate 1.4% among 290,000; AID 1529;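 active means binding response more than 3 SD above or below the average of its plate-row segment, actives on both sides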;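 further: Alexa488 bead fluorescence after subtracting the streptavidin-only scavenger bead signal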
Target sequence (Q99759 whole entry, looked up, the tested form may be a part): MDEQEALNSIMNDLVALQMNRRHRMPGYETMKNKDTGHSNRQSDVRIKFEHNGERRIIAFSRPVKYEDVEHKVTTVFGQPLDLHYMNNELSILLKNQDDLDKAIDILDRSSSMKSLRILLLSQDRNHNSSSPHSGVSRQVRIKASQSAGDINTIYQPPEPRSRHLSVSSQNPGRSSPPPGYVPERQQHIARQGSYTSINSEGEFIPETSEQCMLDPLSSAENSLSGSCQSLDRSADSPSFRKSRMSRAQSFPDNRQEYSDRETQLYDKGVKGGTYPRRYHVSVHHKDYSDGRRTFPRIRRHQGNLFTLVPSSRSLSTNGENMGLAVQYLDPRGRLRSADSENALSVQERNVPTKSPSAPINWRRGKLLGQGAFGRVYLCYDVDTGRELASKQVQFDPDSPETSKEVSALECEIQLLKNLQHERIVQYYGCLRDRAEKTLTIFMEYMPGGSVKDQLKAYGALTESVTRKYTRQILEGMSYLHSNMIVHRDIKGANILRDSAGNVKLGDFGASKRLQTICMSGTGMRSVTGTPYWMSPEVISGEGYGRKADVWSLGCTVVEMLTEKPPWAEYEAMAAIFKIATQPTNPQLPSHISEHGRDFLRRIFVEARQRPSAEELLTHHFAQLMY
MEKK2 WT-MEK5 – raises or lowers MEK5 binding to wildtype human MEKK2 PB1 domain | Q9Y2U5 | bead flow cytometry, Alexa488-MEK5 binding to MEKK2 WT; actives lie on both sides | binding response (% of control), % at 10 µM | hit rate 1.1% among 290,000; in the data active means binding response below about 67% or above about 130%
MEKK2wt confirm – raises or lowers MEK5 binding to wildtype human MEKK2, retest; bead flow cytometry, Alexa488-MEK5 binding to MEKK2 WT; actives lie on both sides; AID 1892; binding response (% of control), % at 10 µM; hit rate 2.4% among 5,900; shares compounds with MEKK3 PB1 HTS; in the data active means binding response below about 16% or above about 210%; inactive means in between
MEKK2mut confirm – signal of MEK5 binding to mutant human MEKK2, retest | shares compounds with MEKK3 PB1 HTS | bead flow cytometry, Alexa488-MEK5 binding to MEKK2 mutant | hit rate 2% among 5,900 | percent response, % at 10 µM | AID 1893; in the data active means percent response mostly above about 71%, no sharp cut-off; inactive means mostly below about 38%;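 further: higher means compound restores mutant binding toward wildtype level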
MEKK3 confirm – MEKK3-MEK5 PB1 inhibition, single concentration confirmation; bead flow cytometry, Alexa488-MEK5 binding to MEKK3; stronger effect = lower value; shares compounds with MEKK3 PB1 HTS; hit rate 1.8% among 5,900; binding response (% of control), % at 10 µM;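 active means binding response below 72% of control, or above a set upper limit, though filed actives all read lower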
Hits are given with their value; i = inactive; nt = not tested or not shown; [ ] = dose if it differs, or a comment.

SMILES | Arbovirus anti | MEKK2mut PB1 HTS | Pf gamet viab | MEKK3 PB1 HTS | MEKK2 WT-MEK5 | MEKK2wt confirm | MEKK2mut confirm | MEKK3 confirm
O=C(C[n+]1cc(-c2ccc(Cl)c(Cl)c2)n2c1CCC2)OCc1ccccc1 | i | i | i | 155 | i | i | i | i
O=C(Nc1ccc(N2CCCCC2)cc1)c1cncc(Br)c1 | i | i | nt | i | 38[inhibitor] | i | i | i
O=S(=O)(Cc1ncc(C(F)(F)F)cc1Cl)c1ccccc1 | nt | i | nt | i | i | nt | nt | nt
COC(=O)c1ccccc1C(=O)N1CCCC(C(=O)c2ccc(OC)c(OC)c2)C1 (centres undefined) | nt | i | nt | i | i | nt | nt | nt
N#CCc1ccc(Oc2ccc([N+](=O)[O-])cn2)cc1 | nt | i | i | 48[inhibitor] | i | i | i | i
Cc1cccc(NC(=O)CSc2nc3nc4c(cc3c(=O)n2-c2ccccc2)CCCC4)c1 | i | i | i | 132 | i | i | i | i
S=C(Nc1cccc(Cl)c1)NC1CC2CCCC(C1)N2C1CCCC1 (centres undefined) | i | i | i | i | i | nt | nt | nt
C=CCn1cccc(C(=O)Nc2ccc(OC)c(Cl)c2)c1=O | nt | i | nt | i | i | nt | nt | nt
CCOC(=O)Cc1nn(Cc2nc(-c3ccc(C)cc3)cs2)c(=O)c2ccccc12 | nt | i | i | i | i | nt | nt | nt
Cc1nc2c(-c3ccccc3)c(C)nn2c(C)c1CCC(=O)NCc1ccco1 | i | i | nt | i | i | nt | nt | nt
O=C(Nc1ccc(Cl)c(Cl)c1)N1N=CCC1c1ccccc1 (centres undefined) | i | i | i | 133 | i | i | i | i
COC(=O)C(NC(=O)CCC(=O)N[C@@H](C(=O)OC)c1ccccc1)c1ccccc1 (some centres undefined) | nt | i | i | i | i | nt | nt | nt
C/C(=N/Nc1ccc([N+](=O)[O-])cc1)c1ccc(C)cc1C | i | i | i | i | 148 | i | i | i
COc1cc(-c2nc3n(n2)C(c2ccncc2)C(C(N)=O)=C(C)N3)cc(OC)c1OC (centres undefined) | i | i | nt | 122 | i | i | i | i
O=C(COC(=O)C1(c2cccc(F)c2)CCCC1)NCc1ccc2c(c1)OCO2 | i | i | nt | 132.0 | i | i | i | i
Cc1ccccc1-n1c(C)nnc1SCC(=O)NNC(=O)c1ccccc1 | i | i | i | 148 | i | i | i | i
CN(C)CCCN(C(=O)c1ccc2c(c1)CCCC2)c1nc2ccc(Cl)cc2s1 | i | 78 | i | i | 196 | 221 | i | i
CC1CCCC(NC(=O)COC(=O)Cc2ccc(Br)cc2)C1C (centres undefined) | i | i | i | i | i | nt | nt | nt
COc1cc(C(CCN2CCCC(C)C2)c2c(OC)cc(OC)c3c(-c4ccccc4)cc(=O)oc23)cc(OC)c1OC (centres undefined) | nt | i | nt | i | 138 | i | i | i
O=c1oc2ccc3ccccc3c2c2c1SC(C(F)(F)F)C2 (centres undefined) | i | i | nt | 124.0 | i | i | i | i
O=[N+]([O-])c1cccc(-n2nnnc2CN2CCCCCC2)c1 | i | i | nt | 122 | i | i | i | i
O=S1(=O)CC(O)C(Nc2ccc(Cl)cc2)C1 (centres undefined) | i | i | nt | 49[inhibitor] | i | i | i | i
c1cc2nc(C34CC5CC(CC(C5)C3)C4)[nH]c2cn1 | i | i | i | 2.0[inhibitor] | 3.0[inhibitor] | i | i | i
CC1=CC(C)(C)N2C(=O)C3(N=C(N)NC(Nc4ccccc4)=N3)c3cc(C)cc1c32 (centres undefined) | i | 33 | i | i | 154 | i | i | i
Cc1ccc(NC(=O)[C@H](C)NC(=O)C2CCN(C(=O)[C@@H](NC(=O)OC(C)(C)C)C(C)C)CC2)cc1 | nt | i | nt | i | i | nt | nt | nt
SMILES | Arbovirus anti | MEKK2mut PB1 HTS | Pf gamet viab | MEKK3 PB1 HTS | MEKK2 WT-MEK5 | MEKK2wt confirm | MEKK2mut confirm | MEKK3 confirm
CN1CCN(CC/C=C2/c3ccccc3Sc3ccc(S(=O)(=O)N(C)C)cc32)CC1 | i | i | nt | i | 143 | i | i | i
Cc1cnc(CNC(=O)C2CCC(=O)N(Cc3ccc(Cl)cc3)C2)[nH]1 (centres undefined) | nt | i | nt | i | i | nt | nt | nt
COc1ccc(N(CC(=O)NCCc2ccc(OC)c(OC)c2)S(=O)(=O)c2c(C)noc2C)cc1 | nt | i | nt | i | i | nt | nt | nt
O=S(=O)(c1ccc(F)cc1)N1CCN(c2ncccn2)CC1 | nt | i | i | 134 | i | i | i | i
COc1ccccc1N1CC(C)(C)C(=O)N(C(=O)c2c(F)cccc2Cl)C1=S | nt | i | i | i | i | nt | nt | nt
O=S(=O)(c1cc(Cl)ccc1Cl)n1ccnc1 | i | i | i | i | i | nt | nt | nt
CC(NCc1ccc(OCc2ccc(Cl)cc2)cc1)C(O)c1ccccc1 (centres undefined) | i | i | i | i | 144 | i | i | i
CCCCCc1cc(=O)oc2c(C(CCN3CCCC3)c3cc(OC)c(OC)c(OC)c3)c(OC)cc(OC)c12 (centres undefined) | nt | 24 | nt | i | 157 | i | i | i
COc1ccc(-c2cc(Cl)cc3c(=O)c4ccccc4n(C)c23)cc1F | nt | i | i | i | 66[inhibitor] | i | i | i
CCOc1ccc(N/C=C\C(=O)c2ccc3c(c2)OCO3)cc1 | i | i | i | i | i | nt | nt | nt
COCc1cc(N2CCN(c3ccccc3F)CC2)nc(-c2ccccc2)n1 | i | i | nt | 4.0[inhibitor] | 6.0[inhibitor] | i | i | i
Cc1cccc(N2CC(C(=O)O)CC2=O)c1C (centres undefined) | nt | i | i | i | i | nt | nt | nt
Cc1cnc(C(=O)Nc2nccs2)cn1 | i | i | nt | 2.0[inhibitor] | 2.0[inhibitor] | i | i | i
COC(=O)CCCNC(=O)c1ccccn1 | i | i | i | i | i | nt | nt | nt
O=C(OCC1COc2ccccc2O1)c1c(F)cccc1F (centres undefined) | i | i | nt | 66[inhibitor] | i | i | i | i
FCCCOc1ccc(-c2nccc(-c3ccc(Cl)cc3)n2)cc1 | i | i | i | 77[inhibitor] | i | i | i | i
CN(c1ccccc1C(=O)N1CCN(c2ccccc2F)CC1)S(=O)(=O)c1ccccc1 | nt | i | nt | i | i | nt | nt | nt
N#Cc1ccc(OCC(=O)N/N=C/C2CC=CCC2)cc1 (centres undefined) | i | i | i | i | i | nt | nt | nt
Cn1cccc1C(=O)NC(=O)CSc1nnc(C2CC2)n1-c1ccccc1 | i | i | i | 127 | i | i | i | i
CCN(CC)CCn1c(SCC(=O)Nc2cccc(OC)c2)nc2c(sc3ccccc32)c1=O | i | i | i | i | 174 | i | i | i
CCOc1ccccc1N(CC(=O)NC1CCCCC1)S(=O)(=O)c1ccc(C)cc1 | nt | i | nt | i | i | nt | nt | nt
CCOC(=O)N1CCN(S(=O)(=O)c2ccc(C(=O)N(CCN(C)C)c3nc4ccc(CC)cc4s3)cc2)CC1 | nt | i | nt | i | 136 | i | i | i
CCN(CC(=O)Nc1ccc([N+](=O)[O-])cc1OC)CC(=O)NC(C)(C)C | i | i | i | i | i | nt | nt | nt
COc1cc(NS(=O)(=O)c2ccc(-c3ccc(=O)[nH]n3)o2)cc(OC)c1OC | nt | i | nt | i | i | nt | nt | nt
